AMA1-RON2 inh: qHTS for Inhibitors of AMA1-RON; Towards Development of Antimalarial Drug Lead: Primary Screen. Plasmodium falciparum AMA1 (3D7) - RON2 peptide interaction. AlphaScreen AMA1-biotinylated RON2 peptide binding. Potency, µM (titrated, usually from 58.2 µM), for inactives: top-dose activity change, negative = inhibition, hits mostly inhibitors. 0.2% of 360,000 active;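 also: 0% = vehicle wells and -100% = peptide control; nearly all actives have a fitted effect of over 45% in size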
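AMA1 (3D7) with his tag at 25 nM final met compounds first, then biotinylated RON2 peptide at 25 nM; detection used donor plus acceptor beads, 10 µg/mL apiece, read by AlphaScreen after 30 min at room temperature.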
Vaccinia mCherry: qHTS for Stage-Specific Inhibitors of Vaccinia Orthopoxvirus: mCherry Reporter Primary qHTS. Vaccinia virus mCherry reporter infection, fluorescence. Potency, µM (top dose mostly 36.5 µM), inactives show top-dose activity change, negative = inhibition, actives largely listed as inhibitors. 0.63% of 310,000 active. AID 720579, 2013; calls by dose curve; tested in A549 cells; also: nearly all actives have a fitted effect of over 35% in size
VACV Venus inh: qHTS for Stage-Specific Inhibitors of Vaccinia Orthopoxvirus: Venus Reporter Primary qHTS; 0.46% of 330,000 active; Vaccinia virus Venus reporter expression, fluorescence; Potency, µM (highest dose often 36.5 µM), inactives show at the highest dose activity change, negative = inhibition, hits mostly inhibitors; AID 720580, 2013; calls by dose curve; tested in A549 cells; also: nearly all actives have a fitted effect of over 30% in size
Pf growth 96h: Primary qHTS for delayed death inhibitors of the malarial parasite plastid, 96 hour incubation; P. falciparum luciferase reporter growth, 96 h; Potency, µM (top dose mostly 28.7 µM), without a hit: at the highest dose activity change, negative = inhibition, usual class: inhibitors; 6.9% of 320,000 active
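Luminescence readout: decreased luciferase signal marks inhibited growth of reporter-expressing P. falciparum in infected red cells (2% hematocrit, 0.05% parasitemia final), exposed to compound two generations (96 h, 37 C, 5% CO2).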
Pf growth 48h: Primary qHTS for delayed death inhibitors of the malarial parasite plastid, 48 hour incubation; P. falciparum luciferase growth in erythrocytes, 48 h; Potency, µM (series often up to 28.7 µM), for inactives: top-dose activity change, negative = inhibition, usual class: inhibitors; 5.9% of 310,000 active; AID 504832, 2011
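A one-generation exposure of luciferase-tagged malaria parasites in RPMI 1640/Albumax erythrocyte culture, 37 C and 5% CO2. Inhibition is inferred from decreased luminescence after adding detection reagent.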
* marks the source's active call; other numbers are inactive results; i = inactive; ? = inconclusive; / = not tested or not shown; [ ] = remark or other dose. A selection: hits, their analogues and other compounds. The true share with any hit is near 8.7%. Unless noted, calls follow the shape of the dose curve; as a rule, active = well fitted curve in the direction sought with a large enough effect; inconclusive = small, poorly fitted or top-dose-only effect, or another doubt; inactive = no such curve, though single readings can be large; an effect the other way counts as inactive or inconclusive. Unless noted, % is scaled to controls: 0 for no effect and ±100 for the full control effect; potency is read from the fitted curve at half-maximal effect.

SMILES	AMA1-RON2 inh	Vaccinia mCherry	VACV Venus inh	Pf growth 96h	Pf growth 48h
COCCNc1nc2nonc2nc1N1C[C@H]2CC[C@H]1C2	-0.5%	4.7%	-10.5%	10.4µM*	11.7%
CN1C[C@H](CO)C=C2c3cccc4[nH]cc(c34)C[C@H]21	24.9%	0.5%	-3.7%	?	?
CN(Cc1ccccn1)Cc1cn(Cc2ccccc2)nc1-c1ccc2c(c1)OCO2	10.4%	-8.2%	-1.1%	?	?
CC(=O)c1c(C(C)=O)c(C)n(-c2ccc(C)c(NC(=O)c3ccccc3Cl)c2)c1C	-10.3%	-3.3%	-21.1%	2.94µM*	?
Cc1cc(C)cc(-n2c(SCC(=O)N3CCOCC3)nc3c([nH]c4ccccc43)c2=O)c1	/	26.3%	-4.1%	/	/
O=S(=O)(CCN1CCSCC1)c1ccccc1	-12.4%	12.6µM*	?	-1.4%	10.4%
COc1ccc(/C=C(/NC(=O)c2cccs2)C(=O)NC(C)(C)C)cc1OC	4.9%	-14.7%	-3.9%	9.28µM*	11.1%
COC(=O)C1=C(c2cccc(OCc3ccccc3)c2)C[C@@H]2CC[C@H]1N2C(=O)NCCCOC(C)C	9.4%	?	?	?	?
CCOc1cc(-c2nc(-c3ccc(-c4ccccc4)nc3OCC)no2)cc(OCC)c1OCC	/	-14.1%	-2.1%	/	/
Cc1ccc(-c2csc(=Nc3ccccc3)n2Cc2ccc3c(c2)OCO3)cc1	/	-7.0%	-5.0%	/	/
Nc1ccccc1-c1ccccc1N	17.2%	-3.2%	-9.3%	0.0%	0.0%
COc1ccc(C(C[N+](=O)[O-])C2(c3ccc(OC)c(OC)c3)C(=O)c3ccccc3C2=O)cc1 (stereo not given)	?	11.2µM*	?	101.5%	-11.6%
Cc1cc(CC(=O)O)c(C)n1-c1ccc(Cl)cc1	/	/	/	10.7µM*	?
CC1CCN(c2ccc3nnc(CCC(=O)Nc4ccc(F)cc4)n3n2)CC1	-7.1%	-20.0%	-22.0%	?	?
O=C(Cn1ccn(-c2ccc(F)cc2)c(=O)c1=O)NCCc1ccccc1	/	-7.5%	-0.3%	/	/
Nc1cccc[n+]1C(c1ccnc2ccccc12)[n+]1ccccc1N	/	13.9%	-4.9%	/	/
CN(Cc1ccccc1)C(=O)CCCn1c(=O)[nH]c2cc(Cl)ccc2c1=O	3.6%	/	?	14.7µM*	/
COc1cccc(-c2ncc3ccccc3c2COC(=O)c2ccc(Br)cc2)c1	-1.8%	-11.6%	-28.6%	?	?
O=C(NC(Cc1ccccc1)C(=O)N1CCN(c2ccccc2O)CC1)c1ccccc1 (stereo not given)	-4.6%	?	-11.7%	6.57µM*	8.28µM*
N#CCC(=O)Nc1ccc(C(=O)OCc2ccccc2Oc2ccccc2)cc1	-7.9%	?	-1.0%	?	10.4µM*
CCN(CC)CC(=O)Nc1ccc2c(c1)N(C(=O)CN(CC)CC)c1ccccc1CC2	14.6%	i	-10.1%	/	10.4µM*
CCOc1ccccc1-n1c(SCC(N)=O)nnc1-c1cccnc1	5.4%	-5.2%	-0.9%	11.7µM*	-6.1%
CCOc1cccc(-c2nc3ccccc3c(=O)o2)c1	/	-8.0%	-2.7%	/	/
O=C(Nc1cccnc1)c1cc(-c2cccnc2)nc2ccc(Br)cc12	-0.8%	/	/	1.17µM*	1.17µM*
COC(=O)C1=C(c2cccc(OCc3ccccc3)c2)C[C@@H]2CC[C@H]1N2C(=O)NCc1ccccc1C(F)(F)F	0.0%	i	?	?	4.15µM*
SMILES	AMA1-RON2 inh	Vaccinia mCherry	VACV Venus inh	Pf growth 96h	Pf growth 48h
O=C(Nc1ccc(-c2nc3ccccc3o2)c(O)c1)c1cc(Cl)ccc1Cl	/	-21.0%	-3.9%	/	/
O=C(CCS(=O)(=O)c1cc2c3c(c1)CCN3C(=O)CC2)Nc1cccc(Br)c1	/	-13.3%	-0.3%	/	/
COc1cccc(-n2nc(C#N)c(Cl)cc2=O)c1	-22.0%	?	17.8µM*	-4.0%	0.1%
c1ccc(-c2nc(NCc3ccco3)c3ccccc3n2)nc1	-19.3%	?	11.2µM*	2.94µM*	2.62µM*
Cc1c(C(=O)NC2CCCc3ccccc32)oc2ccc(S(=O)(=O)N3CCCC3)cc12 (stereo not given)	0.5%	i	-9.1%	/	?
CCCCN(CCCC)Cc1cc(=O)oc2cc(OC)ccc12	28.7%	16.6%	-9.3%	/	/
CCOCC(=O)Nc1cc(C(F)(F)F)ccc1Oc1cccc(Br)c1	61.3%	/	-13.6%	0.465µM*	?
Cc1ccc(-c2nn3c(C)nnc3c3ccccc23)cc1S(=O)(=O)NC(C)c1ccccc1 (stereo not given)	-20.3%	-10.5%	-17.6%	7.38µM*	?
COc1cc(Cl)cc(CN2CCC(CCC(=O)NC3CC3)CC2)c1OC	1.3%	/	/	13.1µM*	?
O=c1c2ccccc2sn1-c1ccc(S(=O)(=O)N2CCOCC2)cc1	/	-1.3%	-9.8%	/	/
CCCC(=NC(C)CC)C1=C(O)CC(c2ccccc2)CC1=O (stereo not given)	-26.2%	56.0%	9.7%	?	2.94µM*
CCOC(=O)COc1nc(OC)nc(N2CCOCC2)n1	-11.6%	/	/	2.62µM*	-7.6%
NNc1nc(-c2ccccc2)cc(-c2ccccc2)n1	63.5%	/	/	4.9%	?
COc1ccc(-n2c(SCC(=O)O)nnc2-c2ccc(NC(=O)c3ccccc3)cc2)cc1	-5.3%	-1.4%	-10.9%	18.2%	5.22µM*
CCOC(=O)N1CCC(=NNc2ccnc3cc(Cl)ccc23)CC1	-3.6%	-14.4%	20.6%	2.62µM*	?
COCCn1ccc2c(OCC(=O)Nc3cccc(C(F)(F)F)c3)cccc2c1=O	/	-6.9%	-1.0%	/	/
CCOC(=O)c1ccc(N(C(=O)c2ccccc2)c2ccccc2)cc1	/	i	-20.9%	/	/
CCn1cc(CNCc2ccc(OCC(O)CN(C)Cc3ccccc3)cc2)cn1 (stereo not given)	-4.4%	-16.3%	-10.8%	?	?
CC[N+](CC)(CC)c1ccc(/C=C/c2ccc3ccccc3n2)cc1	/	i	i	/	/
